We go through 28 compounds from ChEMBL document CHEMBL4513216, “Probing the Open Global Health Chemical Diversity Library for Multistage-Active Starting Points for Next-Generation Antimalarials” (ACS Infect Dis, 2020).

Among all 65,000 compounds or so, about 2,100 (3.2%) showed an effect of 50% or more. The median lay at about -52%. The list comes from a sample in which strong results are over-represented; it also holds similar structures and randomly drawn compounds.

The experiment has as its system Plasmodium falciparum. Kind of experiment: Screen against P. falciparum Asexual Blood Stage (ABS), at 5uM. In kind it is functional, Dd2. The conditions noted are these: tested at 5 uM.
Take `CC(C)(C)OC(=O)N1CCCN(Cc2ccon2)c2ccccc21`: the INHIBITION was determined as 84.5%.

On to `c1ccc(CCNC2CCc3ncnn3C2)nc1` (stereo not drawn), for which the INHIBITION is -209%.

For the compound `CN(C)C(CNS(=O)(=O)c1cc(F)ccc1F)c1cccn1C` (stereo not drawn), the INHIBITION amounted to 54.6%.

In the case of `CC1(c2ccccc2)CCCN(Cc2cncn2C2CC2)C1` (stereo not drawn), the INHIBITION stood at 67.2%.

As for `Cc1ccc2c(c1)OC(C)(C)CC2NC(=O)C1CCN(C)CC1` (stereo not drawn), the INHIBITION is 30.2%.

`Cc1n[nH]cc1CNC(=O)Nc1cccc(OCC(F)(F)F)c1`: the INHIBITION was -31.6%.

As to `CN1CCC2(C=C(C(=O)N(C)C)c3ccccc32)CC1`, the INHIBITION is given as 61.5%.

Take `Cn1ccnc1CN1CCN(CC2CC2)[C@@H]2CS(=O)(=O)C[C@@H]21`: the INHIBITION is -222%.

Regarding `CN(C)C(=O)C1CCC2(CCN(Cc3ccc4ccccc4n3)CC2)O1` (stereo not drawn), the INHIBITION is -19%.

`O=C(Cn1ccnc1)N1C[C@@H]2CC[C@H](Oc3ccccc3Cl)[C@@H]2C1`: the INHIBITION is -43.2%.

Regarding `O=c1[nH][nH]c2cn(-c3ccc(Cl)cc3)c(=O)n12`, the INHIBITION stood at -27.8%.

As for `CCn1ncc2c1C(COCC1CC1)CN(c1ccc(C)nn1)C2` (stereo not drawn), the INHIBITION came to 40.1%.

Consider `Cc1ccc(N2CCC3(CCCN(C(=O)c4cccnc4)C3)C2)nn1` (stereo not drawn), for which the INHIBITION is -0.21%.

`Cc1cc(C)n(C2CN(CC(O)c3ccc(F)cc3)C2)n1` (stereo not drawn): the INHIBITION is on record as 62.8%.

Turning to `Brc1csc(-c2noc(C3COCCO3)n2)c1` (stereo not drawn), the INHIBITION was -301%.

Consider `COc1cccc(CN2CCCCCC2c2cccs2)c1OC` (stereo not drawn), for which the INHIBITION is on record as -70.3%.

Take `Cc1csc(CNCC(C)c2nc3ccccc3o2)n1` (stereo not drawn): the INHIBITION is -27.8%.

Turning to `Cc1nc(C)c(C(=O)N2C[C@@H](C(=O)O)[C@H](C3CC3)C2)s1`, the INHIBITION is -75.7%.

For `CC1CN(Cc2ccccc2)CCCN1CCCS(C)(=O)=O` (stereo not drawn), the INHIBITION came out at 53.2%.

In the case of `Cc1nc(Cc2ccccc2)nc2sc(C(=O)O)c(C)c12`, the INHIBITION is recorded as -62.8%.

In the case of `CS(=O)(=O)NCCCN1CCCCC1c1cc2ccccc2[nH]1` (stereo not drawn), the INHIBITION is given as 58.9%.

Consider `CCc1nc2c(c(C)c(C)n2Cc2cccnc2)c(N)c1C`, for which the INHIBITION was 20.4%.

With `CC1=Nc2c(c(=O)[nH]n2C(C)C)C(c2ccc3nccnc3c2)S1` (stereo not drawn), the INHIBITION is recorded as -82.6%.

On to `CCOCC(=O)NCCn1ccc(-c2ccccn2)n1`, for which the INHIBITION is -74.8%.

Consider `c1cncc(COCc2nnc3n2CCN(Cc2ccco2)C3)c1`, for which the INHIBITION is on record as -119%.

Take `Cc1cc(C)n(CC2CCCCN2CC(=O)Nc2c(C)n[nH]c2C)n1` (stereo not drawn): the INHIBITION is listed as -116%.

`COc1ccc(CN2CCCC2)cc1Oc1ccc(NC(C)=O)cc1`: the INHIBITION turned out to be -44.6%.

With `O=C([C@H]1CCCO1)N1CCOC2(CCCN(c3ncccc3F)C2)C1` (stereo partly drawn), the INHIBITION is -9.29%.
